In all, about 370,000 compounds went through this assay and about 4,800 (1.3%) were called active. This is one part of a sample in which actives are shown more often than they occur.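 Rule for the calls: active = inhibition above about 21% made by adding two undisclosed values (limit read from the data); inactive = the rest.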
Target: Protein arginine N-methyltransferase 1 (Homo sapiens) (UniProt Q99873)
Test: PRMT1 methyltransferase inhibitors, primary screen, biochemical, fluorescence polarization (AID 652257)
Conditions: recombinant PRMT1, activity-based probe fluorescence polarization; at 2.79 µM; hits give high values

Protein arginine N-methyltransferase 1 (Homo sapiens), sequence (Q99873 whole entry, looked up): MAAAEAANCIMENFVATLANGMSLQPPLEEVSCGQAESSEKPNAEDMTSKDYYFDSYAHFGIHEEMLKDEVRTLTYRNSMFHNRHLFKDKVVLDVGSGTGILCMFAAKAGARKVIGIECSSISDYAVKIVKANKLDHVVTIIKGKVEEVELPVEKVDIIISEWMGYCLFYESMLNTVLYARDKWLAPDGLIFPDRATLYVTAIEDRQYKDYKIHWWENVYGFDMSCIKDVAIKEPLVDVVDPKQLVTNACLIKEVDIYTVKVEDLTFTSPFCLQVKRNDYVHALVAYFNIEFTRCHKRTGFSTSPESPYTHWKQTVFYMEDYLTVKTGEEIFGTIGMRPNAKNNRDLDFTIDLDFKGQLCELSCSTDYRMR

SMILES	inhibition
CC(=O)N1CC(C)c2scc(C)[n+]2-c2ccccc21 (stereo unspecified)	53.9% (active)
O=C(O)CCn1c(O)c(C=C2N=c3ccccc3=N2)sc1=S	29.5% (active)
COc1ccc(/C=N/n2c(C)cc(C)cc2=O)cc1	-4.04% (inactive)
CCOC(=O)c1ccccc1NC(=O)c1c(N)n(C)c(=O)[nH]c1=O	1.71% (inactive)
CC(C)C(C#CC1CC1)N(Cc1ccc2c(c1)OCO2)C(N)=NC(=O)/C=C/c1cccc(C(F)(F)F)c1 (stereo unspecified)	1.58% (inactive)
Cc1cccc(NC(=O)c2sc3nc(N4CCOCC4)c4c(c3c2N)CCCC4)c1	33% (active)
N#CCC(=O)N/N=C/c1ccc(SCC(=O)Nc2ccccc2)o1	4.99% (inactive)
O=C(NC1CCC1)c1ccc(C#Cc2cccc(F)c2)c[n+]1[O-]	-4.9% (inactive)
NC(=S)NN=Cc1ccc(OC(=O)COc2cc(Cl)c(Cl)cc2Cl)cn1	47.2% (active)
COc1ccc(CCN2CNc3c(c(=O)n(C)c(=O)n3C)C2)cc1OC	5.09% (inactive)
O=C(Nc1nc2ccc(Cl)cc2s1)c1cc(-c2ccc(Cl)cc2)nc2ccccc12	9% (inactive)
COc1ccc(C(=O)C(C)OC(=O)c2cccc(S(=O)(=O)Nc3c(C)n(C)n(-c4ccccc4)c3=O)c2)cc1 (stereo unspecified)	-2.91% (inactive)
CC(C)CCC(=O)Nc1cc(S(=O)(=O)N2CCOCC2)ccc1N1CCCC1	-0.42% (inactive)
Cc1cccc(C)c1NC(=O)N1CC(C)OC(C)C1 (stereo unspecified)	1.08% (inactive)
Cc1ccc(-c2nn(-c3ccccc3)cc2CN(Cc2ccccc2)C(=O)CCC(=O)O)o1	30.5% (active)
Fc1ccc(COc2ccc(-c3nnco3)cc2)cc1	2.4% (inactive)
O=S(=O)(O)c1cc2onnc2c2ccccc12	40.6% (active)
CCc1ccc(N(C(=O)c2csnn2)C(C(=O)NC2CCCCC2)c2ccncc2)cc1 (stereo unspecified)	0.98% (inactive)
Cc1ccc(Cn2cc(COC(=O)N(C)Cc3ccccc3)nn2)cc1	0.99% (inactive)

SMILES	inhibition
Cc1nc(NC(=O)C(C)(C)C)sc1[N+](=O)[O-]	-3.06% (inactive)
COc1ccccc1-c1c(C#N)c(N)nc2c1CCC2	-2.76% (inactive)
O=C(O)c1[nH]c2ccccc2c1C(c1cccc(O)c1)c1c(C(=O)O)[nH]c2ccccc12	-1.91% (inactive)
COc1ccc(N=Nc2c(-c3ccc(OC)cc3)[nH]oc2=O)cc1	-0.55% (inactive)
Cc1ccc(Cn2c(C)nc3c(c2=O)c2nc4ccccc4nc2n3Cc2ccco2)cc1	24.6% (active)
O=C(CN1CCN(c2cccc(Cl)c2)CC1)Nc1ccc(S(=O)(=O)N2CCOCC2)cc1	1.21% (inactive)
CCCCSc1[nH]c(=O)c(C(=O)OCC)cc1C#N	5.58% (inactive)
CC1=CC(C)(C)NC(=S)N1c1ccccc1	3.18% (inactive)
O=C(OCC(O)C(O)COC(=O)c1ccccc1)c1ccccc1 (stereo unspecified)	1.36% (inactive)
COC(=O)C1CN(CC(C)C)CCS(=O)(=O)N1Cc1ccc(F)cc1 (stereo unspecified)	1.47% (inactive)
CC(=O)OC12CCCN(C1)/C(=C/c1ccncc1)C2 (stereo unspecified)	-0.73% (inactive)
CCn1c2ccccc2c2cc(NC(=O)CSc3nnc(-c4ccccc4)n3-c3ccc(C)cc3)ccc21	-1.61% (inactive)
Cc1ccccc1CS(=O)(=O)Cc1ccc(C(=O)Nc2ccc(Cl)cc2)o1	5.39% (inactive)
CCOc1ccc(N(C)Cc2cc(=O)oc3ccc(OC)cc23)cc1	-2.23% (inactive)
Cc1ccc(/C=C/C(=O)Nc2ccc([N+](=O)[O-])c(NC(=O)/C=C/c3ccc(C)o3)c2)o1	41.1% (active)
Cc1cccc(NC(=O)CSc2nnc(NC(=O)CN3CCOCC3)s2)c1	0.98% (inactive)
COC(=O)C1CN(CCc2ccccc2)CCS(=O)(=O)N1Cc1ccc(F)cc1 (stereo unspecified)	0.22% (inactive)
CSc1ncnc2c1ncn2CC(=O)C1CCC2C3CCC4=CC(=O)CCC4(C)C3CCC12C (stereo unspecified)	0.25% (inactive)
COC(=O)C1CN(CC(C)C)CCS(=O)(=O)N1Cc1ccc(C)cc1 (stereo unspecified)	6.76% (inactive)

SMILES	inhibition
COc1ccc(CN2CCN(Cc3cn(C)nc3-c3ccccc3)CC2CCO)c(C)c1C (stereo unspecified)	0.32% (inactive)
Cc1cc(NS(=O)(=O)c2ccc(NC(=O)CSc3nnc(-c4ccc(C(C)(C)C)cc4)n3Cc3ccco3)cc2)nc(C)n1	3.17% (inactive)
C=CCN1C(=O)[C@H](CC(=O)NCCCN2CCCC2=O)[C@@]2(C(=O)OCC)CCCC=C12	0.15% (inactive)
CSc1sc(C(=O)NC(=O)NCc2cccnc2)c(C)c1-c1ccon1	1.09% (inactive)
O=C(CN1CCc2ccccc21)NC(c1ccccc1)c1ccccc1	-3.28% (inactive)
CC(C)[C@@H](NC(=O)OC(C)(C)C)C(=O)NCC1CCC(C(=O)N[C@@H](Cc2ccccc2)C(=O)O)CC1 (stereo partly specified)	2.79% (inactive)
COc1ccc(C2CC(=O)n3c(nc4ccccc43)S2)cc1OC (stereo unspecified)	0.28% (inactive)
COC(=O)[C@]12C[C@H](CC(=O)NCc3ccccc3)C(=O)N(CCC3=CCCCC3)C1=C[C@H](C(C)C)O[C@@H]2C1CC1	-0.96% (inactive)
COc1ccc(C2CC=C(C(=O)O)C(c3ccccc3F)N2S(=O)(=O)c2ccc(C)cc2)cc1OC (stereo unspecified)	-1.02% (inactive)
O=C(Nc1cccc(Cl)c1)OC1CC2CC1[C@H]1CCCCN1[C@H]2Cc1ccccc1 (stereo partly specified)	1.47% (inactive)
Cc1ccccc1-n1c(SCC(=O)Nc2cccc3ccccc23)nc(O)cc1=O	27.6% (active)
CC(NC(=S)NC1CCCCC1)C(c1ccccc1)N1CCOCC1 (stereo unspecified)	0.42% (inactive)
CCCCNC(=O)C[C@@H]1C(=O)N(CCc2ccc(Cl)cc2)C2=CCCC[C@]21C(=O)OCC	-4.44% (inactive)
O=C(NC1=CC(=O)c2ccccc2C1=O)c1ccccc1	36.9% (active)
C=C1c2c(Cl)ccc(O)c2C(O)=C2C(=O)[C@]3(O)C(O)=C(C(N)=O)C(=O)[C@@H](N(C)C)[C@@H]3[C@@H](O)C12 (stereo partly specified)	44.5% (active)
O=C(NC1CCCC1)C1CSCCS(=O)(=O)N1Cc1ccccc1 (stereo unspecified)	-0.44% (inactive)
O=C(O)CCN1C(=O)CC2(CCCCC2)C1=O	0.48% (inactive)
O=C(CCS(=O)(=O)c1ccccc1)Nc1ccc(Cl)c(Cl)c1	1.21% (inactive)
